In the library only some 0.81% were active in any assay of this set; here they are far more common.
NR2F2 inh – NR2F2 transcriptional activity inhibitors, primary screen, cell-based, luciferase reporter, HEK293T, luminescence; AID 686940, 2013; inhibition, % at 8.6 µM; HEK293T NGFI-A luciferase reporter; 0.7% of 370,000 active; COUP transcription factor 2 (Homo sapiens), P24468;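 active means inhibition above a per-plate cutoff, mean inhibition of test wells between control levels plus 3 SD, cut at about 38% in these data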;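 further: cells cotransfected with COUP-TFII expression vector driving the NGFI-A reporter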
SRC1 inh – SRC1 coactivator transcriptional activity inhibitors, primary screen, cell-based, luminescence; Nuclear receptor coactivator 1 (Homo sapiens), Q15788; HEK293 GAL4-SRC1 luciferase reporter; inhibition, % at 3.6 µM; 0.12% of 360,000 active;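 active means inhibition above the campaign mean plus 3 SD, with each screening campaign given its own cutoff, cut at about 60% in these data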
SRC2 inh – inhibition of GAL4-SRC2 driven luciferase reporter, primary screen, SRC2 inhibitor project, cell-based, luminescence; Nuclear receptor coactivator 2 (Homo sapiens), Q15596; inhibition, % at 9 µM; HEK293 GAL4-SRC2 luciferase reporter; 0.17% of 370,000 active;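 active means inhibition above the mean inhibition of all tested compounds plus 3 SD, set per campaign, cut at about 52% in these data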
NR5A2 inv ag – LRH-1 (NR5A2) inverse agonists, primary screen, cell-based, luminescence, HEK293T, StAR-luciferase reporter; inhibition, % at 3.6 µM; LRH-1 transfected, 24 h; 0.13% of 360,000 active; Nuclear receptor subfamily 5 group A member 2 (Homo sapiens), O00482; AID 602396, 2012;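 active means inhibition above the mean inhibition of all tested compounds plus 3 SD, cut at about 73% in these data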
NCOA3 inh – SRC3 coactivator transcriptional activity inhibitors, primary screen, cell-based, luminescence; Nuclear receptor coactivator 3 (Homo sapiens), Q9Y6Q9; 0.17% of 360,000 active; inhibition, % at 3.6 µM; HEK293 GAL4-SRC3 luciferase reporter; AID 588352, 2011;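 active means inhibition above a per-campaign cutoff, the mean of all compounds plus 3 SD, cut at about 60% in these data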;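 further: higher means less SRC3-driven luciferase light from the GAL4 reporter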
Gal4-VP16 ctr – Gal4-VP16 luciferase reporter inhibitors, counter-screen for COUP-TFII antagonist project, cell-based, luminescence, HEK293; shares compounds with NR2F2 inh; AID 687007, 2013; 25% of 2,500 active; inhibition, % at 8.5 µM; in the data active means inhibition above about 13%
NR2F2 inh conf – NR2F2 transcriptional activity inhibitors, confirmation, cell-based, luciferase reporter, HEK293, triplicate; shares compounds with NR2F2 inh; HEK293 NGFI-A luciferase reporter, luminescence; 45% of 2,500 active; inhibition, % at 8.5 µM;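 active means mean inhibition over three repeats above a set limit taken from the earlier primary screen, cut at about 38% in these data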
A number is an active result; – = inactive; · = no result shown.

SMILES	NR2F2 inh	SRC1 inh	SRC2 inh	NR5A2 inv ag	NCOA3 inh	Gal4-VP16 ctr	NR2F2 inh conf
COc1ccc(-c2csc(NC(=O)c3ccccc3NS(=O)(=O)c3ccc(F)c(F)c3)n2)cc1	61.1	64.3	–	87.0	78.7	–	60.7
O=C(Nc1ccc(OCC(F)(F)C(F)F)c(C(F)(F)F)c1)c1ccccc1O	69	–	–	–	–	–	–
CC1CCCN(S(=O)(=O)c2cc(C(=O)NCCc3ccc(S(N)(=O)=O)cc3)ccc2Cl)C1 (stereo not drawn)	64	–	–	–	–	–	39
C#CCNC(=O)C[C@H]1C[C@@]2(C(=O)OC)C(=C[C@H](COCc3ccccc3)O[C@@H]2C)N(Cc2ccc(Cl)cc2Cl)C1=O	–	·	–	·	·	·	·
COc1cccc(NC(=O)Nc2nc(-c3ccc(OC)c(OC)c3)cs2)c1	73.1	71.1	75.2	–	71.8	72.2	100.4
O=C(Nc1cc(S(=O)(=O)N2CCCCC2)ccc1Cl)c1ccccc1NS(=O)(=O)c1ccc(F)cc1	47.4	–	–	–	–	–	–
CCN1/C(=C/c2ccc3cc(C)ccc3[n+]2CC)Sc2ccc3sccc3c21	·	–	·	–	–	·	·
c1ccc(-c2csc3ncnc(NCc4ccccn4)c23)cc1	–	–	–	–	–	·	·
NC1=C(Cl)C(=O)c2ccc(S(N)(=O)=O)cc2C1=O	85	90	80	95	90	92	97
Cc1ccc2[nH]c3c(N4CCc5ccccc5C4)ncnc3c2c1	60	–	–	–	–	–	50
O=C(c1ccco1)N1CCCC(c2nc(-c3ccc(S(=O)(=O)NCc4ccccc4)cc3)no2)C1 (stereo not drawn)	51	–	–	–	–	–	–
CCOc1ccc(-c2cc(C(=O)Nc3ccc(C)c(NS(C)(=O)=O)c3)[nH]n2)c(C)c1	62	–	–	–	–	–	–
CCS(=O)(=O)Nc1ccc(C2=NN(S(C)(=O)=O)C(c3cccs3)C2)cc1 (stereo not drawn)	–	–	–	–	–	·	·
CC(C)N(Cc1nccn1C)C(=O)c1cc(COc2ccc3ncccc3c2)on1	40.1	–	–	–	–	–	–
Cc1ccc(NS(=O)(=O)c2cn(C)c(=O)n(C)c2=O)cc1C	–	–	–	–	–	·	·
Cc1ccc(-c2csc(NC(=O)C3CCN(S(=O)(=O)c4cccs4)CC3)n2)cc1	69.3	–	–	–	–	–	49.6
CNc1nc(-c2ccc(OC)cc2)c(-c2ccc(OC)cc2)s1	41	–	–	–	–	–	–
COc1ccc(C(=O)N2CCN(C3CCC(c4ccccc4)CC3)CC2)cc1OC (stereo not drawn)	41	–	–	–	–	–	–
Cn1c(=O)c2c(nc(CN3CCc4ccccc4C3)n2CC(=O)c2ccccc2)n(C)c1=O	–	–	–	–	–	·	·
Cc1cc(C(=O)CSc2nnc3ccccn23)c(C)n1-c1ccccc1	40	–	–	–	66	–	57
CN(C)c1ccc(C=c2c3cc([N+](=O)[O-])ccc3n3c2cc(-c2ccccc2)[n+]3C)cc1	68.5	–	–	–	–	53.4	58.9
COC(=O)c1ccc(/C=C2/SC(=S)N(CCCC(=O)Nc3ccccn3)C2=O)cc1	–	–	–	–	–	·	·
COc1ccc(-n2c(-c3ccccc3)nnc2-c2ccc(Cl)cc2)cc1	–	–	–	–	–	·	·
C=CCN=c1scc(-c2ccc3c(c2)NC(=O)CO3)n1/N=C(\C)c1ccccn1	56.0	–	–	–	–	–	62.5
COc1ccccc1CC(=O)Nc1cccc(S(=O)(=O)N2CCOCC2)c1	–	–	–	–	–	·	·
SMILES	NR2F2 inh	SRC1 inh	SRC2 inh	NR5A2 inv ag	NCOA3 inh	Gal4-VP16 ctr	NR2F2 inh conf
COc1ccccc1OCc1ccc(C(=O)NC(C)(C)C)o1	–	–	–	–	–	·	·
CCCCN(C(=O)Cn1nnc2ccccc21)C(C(=O)NCCOC)c1cccs1 (stereo not drawn)	–	–	–	–	–	·	·
O=c1c2cc3cccnc3nc2ncn1CCc1c[nH]c2ccccc12	44	·	–	·	·	–	–
OCC1(Cc2ccccc2)CCN(Cc2cnc(-c3ccc(Cl)cc3)nc2)CC1	43	–	–	–	–	–	–
CCCCn1c(C)nc2cc(S(=O)(=O)N3CCOCC3)ccc21	–	–	–	–	–	·	·
COc1ccccc1NC(=O)CNC(=O)c1ccc(Br)o1	–	–	–	–	–	·	·
O=c1c2ccccc2nc2n1C(CSCc1ccc(Cl)cc1)CS2 (stereo not drawn)	42	–	–	–	–	–	–
Cc1ccc(NC(=S)NCc2ccco2)c(C)c1	–	–	–	–	–	·	·
c1coc(-c2ccc3nncn3c2)c1	–	–	–	–	–	·	·
COc1cccc(NC(=O)c2cccc(S(=O)(=O)N3CCN(Cc4ccccc4)CC3)c2)c1	–	–	–	–	–	·	·
O=C(O)CCCCCN1C(=O)CSC1=S	45	–	81	–	–	–	–
CCCC#Cc1ccc2c(c1)O[C@H](CN(C)C(=O)CC1CC1)[C@H](C)CN([C@@H](C)CO)S2(=O)=O	–	–	–	–	–	·	·
CCN1/C(=C/c2ccc3cc(C)cc(C)c3[n+]2CC)Sc2cc(C)ccc21	66	–	–	–	–	23	69
COc1ccccc1CN[C@@H]1CC[C@@]23CCCN2C(=O)CCC[C@H]3C1	–	·	·	·	·	·	·
Cn1nc(CC(=O)Nc2ccc(N3CCN(C(=O)OC(C)(C)C)CC3)cc2)c2ccccc2c1=O	53	–	–	–	–	–	64
CN(c1ccc(Cl)cc1)c1cc(=O)n(C)c2ccccc12	–	–	–	–	–	·	·
O=S(=O)(/N=S1\CC=CCN1S(=O)(=O)c1ccccc1)c1ccccc1 (stereo not drawn)	–	–	–	–	–	·	·
COc1ccc(NC(=O)CN(Cc2ccccc2)Cc2ccccc2)cc1S(N)(=O)=O	–	–	–	–	–	·	·
Cc1cc(N=Cc2c(O)n(-c3ccc(C)c(C)c3)c(=O)c3ccccc23)no1	–	·	–	·	·	·	·
Nc1ccc(Br)cc1C(=O)O	45	–	–	–	–	54	–
Cc1c(/C(O)=C2/C(=O)C(=O)N(Cc3cccnc3)C2c2ccccn2)cnn1-c1ccccc1 (stereo not drawn)	95.2	70.0	76.6	–	76.1	–	–
O=C(Nc1nc(-c2ccc3ccccc3c2)cs1)C1CCN(S(=O)(=O)c2cccs2)CC1	–	–	–	–	–	·	·

Screening results as filed in PubChem.
